Results as given in PubChem BioAssay (EPA / NIEHS).
The source made the active and inactive calls. How the source made its calls: active means hit-call score of the fitted dose curve at least 0.9, where 1 is the maximum; inactive means score below 0.9.

The compounds below were run on ABC Transporter (ABCC2), ABCC2 (gene 1244) (assay: LTEA_HepaRG_ABCC2: Life Technologies and Expression Analysis (LTEA) Assay for ABC Transporter (ABCC2) using HepaRG (AID 2283464)). Conditions: mRNA level, 48 h; actives raise or lower the signal.
How it was run: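 After plating and 48 h culture, HepaRG medium is replaced with serum-free induction medium and chemicals are added (8 concentrations, max 100 uM, 0.5% DMSO) for 48 h. Total RNA then undergoes qRT-PCR for ABCC2 with housekeeping normalization.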

SMILES | outcome | AC50
CNC(=O)Oc1cccc2c1OC(C)(C)C2 | inactive | 
CCCCCOC(=O)c1ccccc1C(=O)OCCCCC | inactive | 
CC(C)N(Cc1ccccc1)C(=O)C(C)(C)C |  | 50 µM (active)
COP(=S)(OC)SCN1C(=O)c2ccccc2C1=O | inactive | 
CC(C)(O)c1cnn2c(-c3ccc(F)c(-c4c(F)cccc4C#N)c3)cnc2n1 |  | 0.304 µM (active)
Nc1ccc(Cl)cc1N |  | 37.3 µM (active)
Oc1ccc2ccc3cccc4ccc1c2c34 | inactive | 
Cn1cc(-c2ccccc2)c(=O)c(-c2cccc(C(F)(F)F)c2)c1 |  | 5.1 µM (active)
Cc1cc(N=Nc2ccccc2C)ccc1N |  | 3.17 µM (active)
C[C@]12C=CC3=C4CCC(=O)C=C4CC[C@H]3[C@@H]1CC[C@@H]2O | inactive | 
O=C(Nc1ccccc1)c1ccccc1I | inactive | 
CC(C)(C)C(O)(CCc1ccc(Cl)cc1)Cn1cncn1 (stereo not drawn) | inactive | 
CCOc1cccc(C2(N3CCN(c4ccccc4)CC3)CCC(C)CC2)c1 (stereo not drawn) | inactive | 
CCCCCCCCCCCCCN1CC(C)OC(C)C1 (stereo not drawn) | inactive | 
CCC(C)c1ccc(O)cc1 (stereo not drawn) | inactive | 
N#CC(Br)(Br)C(N)=O | inactive | 
c1ccc(NNc2ccccc2)cc1 | inactive | 
Nc1ccc(N=Nc2ccccc2)cc1 |  | 13.2 µM (active)
Cc1ccc(N)c(N)c1 | inactive | 
O=P(OCCCl)(OCCCl)OCCCl | inactive | 
O=C(Oc1ccc(Br)cc1)N1CCN2CCC1CC2 | inactive | 
Nc1ccc(Cc2ccc(N)cc2)cc1 | inactive | 
Cc1ccc(N=C=O)cc1N=C=O | inactive | 
Cc1cccc(N)c1N | inactive | 
[As]#[In] | inactive | 
O=[N+]([O-])c1ccc(Oc2ccc(Cl)cc2Cl)cc1 | inactive | 

The compounds below were run on Broad substrate specificity ATP-binding cassette transporter ABCG2 (Homo sapiens) (UniProt Q9UNQ0) (assay: LTEA_HepaRG_ABCG2: Life Technologies and Expression Analysis (LTEA) Assay for ABC Transporter (ABCG2) using HepaRG (AID 2283465)). Conditions: mRNA level, 48 h; actives raise or lower the signal.
How it was run: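 HepaRG, 48 h exposure, 8-pt half-log series from 100 uM, 0.5% DMSO vehicle, duplicates. Readout: ABCG2 transcript by qRT-PCR (Fluidigm array), housekeeping-normalized; bidirectional curve fit relative to DMSO baseline.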

Chain of Broad substrate specificity ATP-binding cassette transporter ABCG2 (Homo sapiens) (Q9UNQ0 whole entry, looked up): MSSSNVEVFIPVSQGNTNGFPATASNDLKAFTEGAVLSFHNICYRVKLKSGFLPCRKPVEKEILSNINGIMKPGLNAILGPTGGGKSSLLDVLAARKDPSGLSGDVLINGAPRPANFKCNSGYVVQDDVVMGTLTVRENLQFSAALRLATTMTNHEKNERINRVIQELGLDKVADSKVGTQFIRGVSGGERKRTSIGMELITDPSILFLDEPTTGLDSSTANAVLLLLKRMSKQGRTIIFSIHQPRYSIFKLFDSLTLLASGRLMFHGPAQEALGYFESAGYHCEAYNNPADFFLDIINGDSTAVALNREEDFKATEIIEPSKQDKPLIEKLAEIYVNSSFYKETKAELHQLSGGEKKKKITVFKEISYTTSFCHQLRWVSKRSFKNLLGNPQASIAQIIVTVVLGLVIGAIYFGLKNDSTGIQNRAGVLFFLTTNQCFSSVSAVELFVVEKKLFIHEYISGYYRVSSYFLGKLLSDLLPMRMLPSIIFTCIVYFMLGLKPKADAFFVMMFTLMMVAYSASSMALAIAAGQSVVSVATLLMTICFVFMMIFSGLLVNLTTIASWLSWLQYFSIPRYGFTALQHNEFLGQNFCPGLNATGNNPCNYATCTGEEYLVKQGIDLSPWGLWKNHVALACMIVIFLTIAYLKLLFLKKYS

SMILES | outcome | AC50
CNC(=O)Oc1cccc2c1OC(C)(C)C2 | inactive | 
CCCCCOC(=O)c1ccccc1C(=O)OCCCCC | inactive | 
CC(C)N(Cc1ccccc1)C(=O)C(C)(C)C | inactive | 
COP(=S)(OC)SCN1C(=O)c2ccccc2C1=O | inactive | 
CC(C)(O)c1cnn2c(-c3ccc(F)c(-c4c(F)cccc4C#N)c3)cnc2n1 | inactive | 
Nc1ccc(Oc2ccc(N)cc2)cc1 | inactive | 
Nc1ccc(Cl)cc1N | inactive | 
Oc1ccc2ccc3cccc4ccc1c2c34 |  | 11.9 µM (active)
Cn1cc(-c2ccccc2)c(=O)c(-c2cccc(C(F)(F)F)c2)c1 |  | 10.6 µM (active)
Cc1cc(N=Nc2ccccc2C)ccc1N | inactive | 
C[C@]12C=CC3=C4CCC(=O)C=C4CC[C@H]3[C@@H]1CC[C@@H]2O | inactive | 
O=C(Nc1ccccc1)c1ccccc1I |  | 11.7 µM (active)
CC(C)(C)C(O)(CCc1ccc(Cl)cc1)Cn1cncn1 (stereo not drawn) | inactive | 
CCOc1cccc(C2(N3CCN(c4ccccc4)CC3)CCC(C)CC2)c1 (stereo not drawn) | inactive | 
CCCCCCCCCCCCCN1CC(C)OC(C)C1 (stereo not drawn) | inactive | 
CCC(C)c1ccc(O)cc1 (stereo not drawn) | inactive | 
N#CC(Br)(Br)C(N)=O | inactive | 
c1ccc(NNc2ccccc2)cc1 | inactive | 
Nc1ccc(N=Nc2ccccc2)cc1 |  | 13 µM (active)
Cc1ccc(N)c(N)c1 | inactive | 
O=P(OCCCl)(OCCCl)OCCCl | inactive | 
O=C(Oc1ccc(Br)cc1)N1CCN2CCC1CC2 | inactive | 
Nc1ccc(Cc2ccc(N)cc2)cc1 | inactive | 
Cc1ccc(N=C=O)cc1N=C=O | inactive | 
Cc1cccc(N)c1N | inactive | 
[As]#[In] | inactive | 
O=[N+]([O-])c1ccc(Oc2ccc(Cl)cc2Cl)cc1 |  | 14.5 µM (active)
